Data reported in PubChem BioAssay AID1159580 (chemical genetic matrix, 2015).
The campaign covered roughly 5,500 compounds. About 2,000 (36%) were called active. Roughly 18% stayed inconclusive and do not appear here. Cut-off read from the data, not from the text of the source: active = normalized growth mostly below about 0.91 (no sharp cut-off); inconclusive = no clear call, values can overlap the other calls; inactive = mostly above about 0.92. Some of the results follow.

Assay: chemical genetic growth profiling, strain panel (AID 1159580);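 note: tested at 20 µM; growth read once vehicle control cultures reached saturation at 30 °C; 1 = growth at the plate median or of vehicle wells; lower values mean less growth of the strain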
Conditions: S. cerevisiae deletion strains, growth OD
[1] = locus YAL040C, strain CLN3, stronger effect = lower value
[2] = locus YCL061C, strain MRC1 (second series), stronger effect = lower value
[3] = locus YDR150W, strain NUM1, stronger effect = lower value
[4] = locus YER002W, strain NOP16, stronger effect = lower value
[5] = locus YGR078C, strain PAC10, stronger effect = lower value
[6] = locus YJR075W, strain HOC1, stronger effect = lower value
[7] = locus YMR263W, strain SAP30, stronger effect = lower value
[8] = locus YNL175C, strain NOP13, stronger effect = lower value
[9] = locus YNL197C, strain WHI3, stronger effect = lower value
[10] = locus YNL224C, strain SQS1, stronger effect = lower value
[11] = locus YOR083W, strain WHI5 (second series), stronger effect = lower value

Measured: normalized growth

Cc1sc2ccccc2c1CC1=NCCN1
inactive: [1] 0.972 | [2] 0.993 | [3] 0.995 | [4] 0.988 | [5] 1 | [6] 1.01 | [7] 1 | [8] 1.03 | [9] 1 | [10] 1 | [11] 0.982 | locus YPL241C, strain CIN2, stronger effect = lower value 1

NC(Cc1ccc(N(CCCl)CCCl)cc1)C(=O)O (configuration not stated)
inactive: locus YAL013W, strain DEP1, stronger effect = lower value 0.981 | [1] 0.995 | [2] 0.996 | [3] 1.01 | locus YDR363W, strain ESC2, stronger effect = lower value 0.986 | [4] 0.974 | [5] 0.976 | [6] 1 | [7] 0.997 | locus YMR307W, strain GAS1, stronger effect = lower value 1 | locus YNL153C, strain GIM3, stronger effect = lower value 1.04 | [8] 0.977 | [9] 0.983 | [10] 1.01 | [11] 0.993
